# Assay results from PMC6792352, “Limited Chemical Structural Diversity Found to Modulate Thyroid Hormone Receptor in the Tox21 Chemical Library” (Environmental Health Perspectives, 2019).
# Like-named read-outs stand apart in the source and are kept apart here. The full ranking holds about 7,300 compounds; the median of “AC50” is about 90,000 nM, and the lowest 2% start at about 20,000 nM. The list shows a part of the results.
# Test system: thyroid hormone receptor (endogenous TRα and TRβ)
# Design: species or system GH3-TRE-Luc (rat pituitary); GH3-TRE-Luc luciferase reporter transactivation, agonist mode, qHTS; RXR ligands can also activate indirectly
Compound,"AC50 (read-out: TR_LUC_GH3_Agonist_AC50, agonist mode, primary qHTS, 24 h) [µM]","AC50 (read-out: TR_LUC_GH3_Agonist_AC50, agonist mode, primary qHTS, 24 h, TR_LUC_GH3_Agonist_AC50 (uM)) [µM]"
O=C(O)Cc1cc(I)c(Oc2ccc(O)c(I)c2)c(I)c1 [Tiratricol],0.000154,–
Cc1ccc(O)cc1 [Cresol],–,25
